# Screens deposited in PubChem BioAssay by National Center for Advancing Translational Sciences (NCATS).
# This is one part of a sample in which hits are shown more often than they occur.
# RXFP1 antagonist: blocks the human relaxin receptor RXFP1 | Q9HBX9 | HEK293-RXFP1, relaxin-stimulated cAMP HTRF, 30 min; stronger effect = lower value | activity change, negative = inhibition, % at 57.5 µM | 0.59% of 350,000 active | AID 1259400;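 active = activity change of -60% or lower, but not beyond a set lower limit; inconclusive = change between -60% and -40%, or beyond the set limit; inactive = change above -40%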; note: % is set by controls: 0 for no effect and ±100 for the full control effect
# TSHR antagonist: human thyrotropin receptor antagonism; activity change, negative = inhibition, % at 11.5 µM; P16473; 0.2% of 330,000 active; TSHR-expressing cells, TSH-stimulated cAMP HTRF, 2 h; stronger effect = lower value; AID 504810;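 active = activity change below a set negative limit, meaning inhibition stronger than a set level, cut at about -70% in these data; inconclusive = activity change between two set negative limits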; note: % is set by controls: 0 for no effect and ±100 for the full control effect
#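 Cell-based HTRF cAMP assay; TSHR cells + compound, TSH EC80 (4nM final), 2 h, 37 deg C. Lysis with anti-cAMP cryptate and cAMP-d2, 30 min RT, read 665/620 nm.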
# HEK293 tox: cytotoxicity counter-screen for GLP-1 receptor inverse agonists; HEK293 cAMP-luciferase reporter cells, luminescence, 24 h; Potency, µM (top dose mostly 38.3 µM), for inactives: top-dose activity change, negative = inhibition, most hits filed as inhibitors; 0.13% of 410,000 active; AID 624418;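 note: loss of luciferase light is scored as toxicity; potency is the fitted concentration of half-maximal effect; % is set by controls: 0 for no effect and ±100 for the full control effect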
#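 To flag toxic compounds, the library was rerun on cells for 24 hr at 37 deg C and 5% CO2. Viability-linked luminescence was captured 12 min after adding luciferase detection reagent.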
# NPSR antagonist: blocks cAMP signaling of the human neuropeptide S receptor | 1% of 220,000 active | CHO-NPSR cells, cAMP TR-FRET, antagonist mode | Q6W5P4 | Potency, µM (series often up to 38.3 µM), for inactives: at the highest dose activity change, negative = inhibition, most hits filed as inhibitors; note: potency is the fitted concentration of half-maximal effect; % is set by controls: 0 for no effect and ±100 for the full control effect; nearly all actives have a fitted effect of over 50% in size
# Target sequence (Q6W5P4 whole entry, looked up): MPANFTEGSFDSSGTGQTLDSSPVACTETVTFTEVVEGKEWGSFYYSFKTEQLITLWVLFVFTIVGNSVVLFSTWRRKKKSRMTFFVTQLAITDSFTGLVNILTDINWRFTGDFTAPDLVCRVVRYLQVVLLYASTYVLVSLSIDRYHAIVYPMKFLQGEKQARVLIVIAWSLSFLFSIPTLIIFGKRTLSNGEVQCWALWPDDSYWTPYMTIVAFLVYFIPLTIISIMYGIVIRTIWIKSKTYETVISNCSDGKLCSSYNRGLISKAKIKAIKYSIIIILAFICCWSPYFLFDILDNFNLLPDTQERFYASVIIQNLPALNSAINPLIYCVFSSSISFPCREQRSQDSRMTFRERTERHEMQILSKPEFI
# PTHR1 agonist: agonists of human PTHR1 parathyroid hormone receptor; AID 743266; Potency, µM (doses to about 115 µM), inactives show at the top dose activation, hits mostly activators; 0.075% of 410,000 active; HEK293 GP2 PTHR1 cells, GloSensor cAMP luminescence, 1 h; note: potency is the fitted concentration of half-maximal effect; nearly all actives have a fitted effect of over 55% in size
#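 HEK-293-derived GP2 cells expressing PTHR1 and a GloSensor cAMP reporter, 3,000/well, plated overnight, given luciferin plus IBMX (each 0.5 mM as added) for 1 h at 37 °C, then compound for 1 h at 37 °C. Luminescence was read after 15 min at room temperature.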
# RXFP1 ag: activates the human relaxin receptor RXFP1. AID 2676. HEK293T-RXFP1 cAMP TR-FRET, 30 min; response scale: percent of porcine relaxin response, buffer zero. 0.3% of 370,000 active. Potency, µM (highest dose often 57.5 µM), for inactives: at the top dose activation, actives largely listed as activators; note: potency is the fitted concentration of half-maximal effect; % is set by controls: 0 for no effect and ±100 for the full control effect; nearly all actives have a fitted effect of over 60% in size
#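 HEK293T cells stably expressing RXFP1 were pretreated with the PDE4 inhibitor Ro 20174, exposed to compounds for 30 min at 37C, lysed, and cAMP was read by TR-FRET. Data normalized to buffer (basal) and 29 nM porcine relaxin (100%).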
# An asterisk follows results filed as active; i = inactive; ? = inconclusive; · = no result shown; [ ] = dose if it differs, or a comment. Unless noted, calls come from the whole dose curve; as a rule, active = well fitted curve in the direction sought with a large enough effect; inconclusive = small, poorly fitted or top-dose-only effect, or another doubt; inactive = no such curve, though single readings can be large; an effect the other way counts as inactive or inconclusive.
SMILES,RXFP1 antagonist,TSHR antagonist,HEK293 tox,NPSR antagonist,PTHR1 agonist,RXFP1 ag
CN(C)c1ccc(/C=C2/C[N+](C)(C)C/C(=C/c3ccc(N(C)C)cc3)C2=O)cc1,-24,·,8.9µM*,·,i,·
COc1ccc(N2C(=O)/C(=C/c3ccc([N+](=O)[O-])cc3)C=C2c2ccccc2)cc1,-9,-3,15%,-13%[46.1 µM],-8%,1%
O=C(C1=C(O)C(=O)N(c2nccs2)C1c1ccccc1)c1cc2ccccc2o1 (stereo not drawn),9,17,26%,?,-45%,16µM*
CC1(C)Cc2ccccc2-c2c1c(=O)n(Cc1ccccc1)c1nnnn21,-8,-15,-21%,?,-6%[57.5 µM],0%
COC(=O)c1cc(C)nc2c1c(=O)nc(SCc1c(C)cc(C)cc1C)n2C1CC1,-18,·,-6%,·,-68%,3%
CCCC(=NC(C)CC)C1=C(O)CC(c2ccccc2)CC1=O (stereo not drawn),-24,-88*,8%,·,-6%,1%
Cc1ccc(-n2nnnc2-c2ccccc2)cc1,-16,-7,14%[0.307 µM],-9%,-4%,0%
CCCCC(CC)CNC(=O)CC(C)OC(=O)CCC(=O)O (stereo not drawn),6,·,·,·,·,·
O=C(c1ccccc1)C(CN1CCCCC1)c1ccccc1 (stereo not drawn),-82*,·,?,·,-7%,·
COCC(=O)Nc1ncc(S(=O)(=O)c2ccc([N+](=O)[O-])cc2)s1,-7,-4,2%[7.66 µM],10%,-16%,1%
COc1cccc(OC)c1NC(=O)C1CCCN1C(=O)Nc1cccc(Cl)c1 (stereo not drawn),-63*,12,5%,·,-3%,0%
CN(C)C(=O)CSc1cccc2cccnc12,-11,4,2.5µM*,-7%[46.1 µM],i,1%
CCC(=O)NC(Nc1sc2c(c1C(=O)OC)CCC2)C(Cl)(Cl)Cl (stereo not drawn),·,-72*,-6%,-51%,-2%,-1%
CC(C)NC(=O)CSc1nc(-c2cccs2)cc(-c2ccccc2)c1C#N,6,10,-11%,10µM*,i,4%
Cc1ccc(CSc2cn(CC(=O)N3CCCCCC3)c3ccccc23)cc1,-35,·,0%,·,-28%,-1%
O=[N+]([O-])c1cc(-c2nc(-c3ccccc3)no2)ccc1NC1CCCCC1,·,·,6%,·,-7%,2%
Cn1c(=O)c(C(=O)COc2ccc(C#N)cc2)c(N)n(Cc2ccccc2)c1=O,31,4,-4%,-27%,-1%,18µM*
Nc1nc(=O)n([C@@H]2O[C@H](CO)[C@@H](O)[C@@H]2F)cc1I,3,·,·,·,·,·
Cc1ccc(-c2cc(C(=O)NC3CCCCC3)no2)cc1,-15,-42,-12%,·,i,1%
NC(=O)SCC(=O)Nc1ccc(Cl)c(Cl)c1,-71*,-12,?,?,i,2%
COc1ccc(-n2c(=O)c3ccc(C(=O)NCc4ccc(C)cc4)cc3n(CC(=O)Nc3ccc(C)cc3)c2=O)cc1,·,·,21%,·,2%,?
O=[N+]([O-])c1ccc(-c2nc(C(Cl)Cl)c3ccccc3n2)cc1,5,-3,-23%,2µM*,-13%,3%
Cc1ccc(-c2ccc(/C=N/N=C3/NC(=O)C(CC(=O)O)S3)o2)c([N+](=O)[O-])c1 (stereo not drawn),-2,-72*,-15%,-9%[46.1 µM],i,0%
Cc1cc(C)cc(NC(=S)N=Nc2c(O)n(C)c3ccc(S(=O)(=O)N4CCOCC4)cc23)c1,6,-8,?,-2%,i,-1%
NS(=O)(=O)c1ccc(Oc2ccc(S(N)(=O)=O)cc2)cc1,-5,-4,4%,18%,-9%,1%
COc1ccc(CCC(C)=O)cc1,15,·,·,·,·,·
O=C(CCCCCn1c(=S)[nH]c2ccc(N3CCOCC3)cc2c1=O)NCc1ccc(Cl)cc1,-92*,24,16%[7.66 µM],10µM*,-13%,14%
